Key:
Test in all cases: PBM binding z-score (relative to random genomic background probes); higher = stronger binding; sequences stand for … in GC…GCGATTGACAGCGTAGAATGAAGG
[1] = system: RARb homodimer (NR concentration 270 nM)
In short: (§1)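 Binding buffer was PBS pH 7.4 with 2% milk, 0.02% Triton X-100, 1 mM DTT, 0.2 mg/mL BSA and 0.4 mg/ml salmon testes DNA. In it, ligand-free nuclear receptor dimers were incubated 1 h on custom Agilent 4×180K protein-binding microarrays carrying double-stranded probes. Antibodies against each partner (one per run) detected binding, and z-scores were calculated against random background probes after regression normalization of scanned fluorescence.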

[2] = system: RARg:RXRa (NR concentration 270 nM, RXRa partner concentration 90 nM)
In short: as §1

[3] = system: RARg homodimer (NR concentration 270 nM)
In short: as §1

[4] = system: RXRa DBDmut IVT, anti-RXR (DBD mutation: RXRa K156A/R161A, NR concentration 90 nM)
In short: as §1

[5] = system: RXRa homodimer (NR concentration 180 nM)
In short: as §1

[6] = system: THRa:RXRa (NR concentration 90 nM, RXRa partner concentration 90 nM)
In short: as §1

[7] = system: THRa homodimer (NR concentration 90 nM)
In short: as §1

[8] = system: VDR homodimer (NR concentration 270 nM)
In short: as §1

CGTCCAAGGTCCAGGTCAGTGAAAGAGACTCGAA
PBM binding z-score [1]: 2.38
PBM binding z-score [2]: 1.4
PBM binding z-score [3]: 1.92
PBM binding z-score [4]: 0.467
PBM binding z-score [5]: 0.732
PBM binding z-score [6]: 2.22
PBM binding z-score [7]: 1.67
PBM binding z-score [8]: 0.482

ATCTCTAGGTAACCAACTTCAGTGAATGCCGAAC
PBM binding z-score [1]: 0.171
PBM binding z-score [2]: 0.209
PBM binding z-score [3]: 0.26
PBM binding z-score [4]: 0.264
PBM binding z-score [5]: 0.158
PBM binding z-score [6]: 0.65
PBM binding z-score [7]: 0.878
PBM binding z-score [8]: 0.195

CGTCAAAGTTCAACTAAGGGAACGTAAAGCACGC
PBM binding z-score [1]: 3.93
PBM binding z-score [2]: 5.85
PBM binding z-score [3]: 6.56
PBM binding z-score [4]: 4.65
PBM binding z-score [5]: 5.21
PBM binding z-score [6]: 4.49
PBM binding z-score [7]: 0.0368
PBM binding z-score [8]: 3.51

TCTGCTAAGTCAGTTGGTCAGCTAACGAGCTGCC
PBM binding z-score [1]: -0.3
PBM binding z-score [2]: -0.611
PBM binding z-score [3]: -0.521
PBM binding z-score [4]: -0.0698
PBM binding z-score [5]: -0.61
PBM binding z-score [6]: -0.628
PBM binding z-score [7]: -0.977
PBM binding z-score [8]: -0.941

CCGAGTAGGTTATGGGGCATTCTGGCAACGGTGA
PBM binding z-score [1]: 1.05
PBM binding z-score [2]: 0.374
PBM binding z-score [3]: 0.468
PBM binding z-score [4]: 0.11
PBM binding z-score [5]: 0.554
PBM binding z-score [6]: 0.0308
PBM binding z-score [7]: 0.157
PBM binding z-score [8]: 0.195

ACAGACAGGTGAGTGCAGGTAACTCAGCTGGACG
PBM binding z-score [1]: -0.104
PBM binding z-score [2]: 0.091
PBM binding z-score [3]: 0.426
PBM binding z-score [4]: 0.222
PBM binding z-score [5]: 0.412
PBM binding z-score [6]: 1.69
PBM binding z-score [7]: -0.612
PBM binding z-score [8]: 0.269

CAAACTAGATCACAGAGGTCAAAGTCCGTGCGTA
PBM binding z-score [1]: 4.34
PBM binding z-score [2]: 4.96
PBM binding z-score [3]: 4.25
PBM binding z-score [4]: 2.41
PBM binding z-score [5]: 5.63
PBM binding z-score [6]: 3.64
PBM binding z-score [7]: 1.29
PBM binding z-score [8]: 5.11

TTACCAAGGTGAGCTGAGGTCGATGATCCAACTC
PBM binding z-score [1]: 1.56
PBM binding z-score [2]: 1.03
PBM binding z-score [3]: 1.05
PBM binding z-score [4]: -0.52
PBM binding z-score [5]: 1.06
PBM binding z-score [6]: 4.48
PBM binding z-score [7]: 1.6
PBM binding z-score [8]: 0.355

CTCGAAATGTCGTGCTCAGGTGAGTATACCAAAC
PBM binding z-score [1]: 0.0938
PBM binding z-score [2]: 0.145
PBM binding z-score [3]: 0.0439
PBM binding z-score [4]: 0.155
PBM binding z-score [5]: -0.16
PBM binding z-score [6]: 1.53
PBM binding z-score [7]: 0.939
PBM binding z-score [8]: 0.16

CCTACTGGGCCATTCAGAGCTCATTGATCATATG
PBM binding z-score [1]: -0.346
PBM binding z-score [2]: -0.434
PBM binding z-score [3]: -0.184
PBM binding z-score [4]: 0.0203
PBM binding z-score [5]: -0.591
PBM binding z-score [6]: -0.578
PBM binding z-score [7]: -0.449
PBM binding z-score [8]: -0.387

GCTAGCAGGCCATTTGGGTCACGCAATGACGGGC
PBM binding z-score [1]: 2.27
PBM binding z-score [2]: 1.79
PBM binding z-score [3]: 1.75
PBM binding z-score [4]: -0.208
PBM binding z-score [5]: 1.68
PBM binding z-score [6]: 2.54
PBM binding z-score [7]: 1.19
PBM binding z-score [8]: 0.28

TTTTGTAGATCAGCAGGTTAAGAAAGCTGGCCAA
PBM binding z-score [1]: 0.145
PBM binding z-score [2]: -0.111
PBM binding z-score [3]: -0.252
PBM binding z-score [4]: -0.708
PBM binding z-score [5]: 0.104
PBM binding z-score [6]: 0.144
PBM binding z-score [7]: -0.308
PBM binding z-score [8]: -0.168

ACTCGGAGGACACAGGTCAGAGCTACGCCAGTGA
PBM binding z-score [1]: 2.78
PBM binding z-score [2]: 2.68
PBM binding z-score [3]: 3.12
PBM binding z-score [4]: 0.823
PBM binding z-score [5]: 2.09
PBM binding z-score [6]: 2.57
PBM binding z-score [7]: 0.77
PBM binding z-score [8]: 0.0264

CCTATTAGTTGACCATAAGGGAAACCGAAGCTCG
PBM binding z-score [1]: 0.512
PBM binding z-score [2]: 0.264
PBM binding z-score [3]: 0.552
PBM binding z-score [4]: 0.71
PBM binding z-score [5]: 0.398
PBM binding z-score [6]: 0.545
PBM binding z-score [7]: 0.494
PBM binding z-score [8]: 0.692

TAGCCTAGGTCAGATCGGGACAGTATACGCTATA
PBM binding z-score [1]: 2.11
PBM binding z-score [2]: 2.85
PBM binding z-score [3]: 3.78
PBM binding z-score [4]: -0.412
PBM binding z-score [5]: 1.76
PBM binding z-score [6]: 4.67
PBM binding z-score [7]: 0.686
PBM binding z-score [8]: -0.152

GGAACGCGGGCATTCGAGTTGATAGCATGGCGAT
PBM binding z-score [1]: -0.894
PBM binding z-score [2]: -0.144
PBM binding z-score [3]: -0.0858
PBM binding z-score [4]: 0.211
PBM binding z-score [5]: -0.381
PBM binding z-score [6]: 0.468
PBM binding z-score [7]: -1.25
PBM binding z-score [8]: 0.00818

CCTACTGGGCCAAAAAGGTCATAGATGCCGATAA
PBM binding z-score [1]: 4.35
PBM binding z-score [2]: 4.63
PBM binding z-score [3]: 4.54
PBM binding z-score [4]: 0.263
PBM binding z-score [5]: 5.22
PBM binding z-score [6]: 3.08
PBM binding z-score [7]: 0.589
PBM binding z-score [8]: 2

ATCGAAAGGTCTAGGTGAGTATAGAGAAAGGGAA
PBM binding z-score [1]: 1.12
PBM binding z-score [2]: 1.23
PBM binding z-score [3]: 1.3
PBM binding z-score [4]: 0.133
PBM binding z-score [5]: 0.532
PBM binding z-score [6]: 0.835
PBM binding z-score [7]: 0.338
PBM binding z-score [8]: -0.115

TCTATTAGTTGATTAGGGCAACCGTAACAGCGGA
PBM binding z-score [1]: 0.955
PBM binding z-score [2]: 0.567
PBM binding z-score [3]: 0.671
PBM binding z-score [4]: 1.16
PBM binding z-score [5]: 0.558
PBM binding z-score [6]: 0.75
PBM binding z-score [7]: 0.547
PBM binding z-score [8]: 0.281

TCGAGTAGGTTAGTCGGGGCATGCAGCCAACATA
PBM binding z-score [1]: 0.498
PBM binding z-score [2]: -0.0315
PBM binding z-score [3]: -0.00519
PBM binding z-score [4]: 0.0884
PBM binding z-score [5]: 0.113
PBM binding z-score [6]: 0.978
PBM binding z-score [7]: -0.26
PBM binding z-score [8]: -0.157

TCTATCAGTTGATTAGGGCAACCGAAACAGCGGA
PBM binding z-score [1]: 0.548
PBM binding z-score [2]: 0.522
PBM binding z-score [3]: 0.467
PBM binding z-score [4]: 0.825
PBM binding z-score [5]: 0.276
PBM binding z-score [6]: 0.643
PBM binding z-score [7]: -0.0881
PBM binding z-score [8]: -0.1

CGAACTAGGTCAGAACAGGGCAGTGAAGGATGAT
PBM binding z-score [1]: 2.52
PBM binding z-score [2]: 2.65
PBM binding z-score [3]: 3.35
PBM binding z-score [4]: 0.463
PBM binding z-score [5]: 1.28
PBM binding z-score [6]: 2.69
PBM binding z-score [7]: 0.148
PBM binding z-score [8]: 0.0633

ACTAGATGGTCAGCTGAGGTCACACACAATTCGG
PBM binding z-score [1]: 4.52
PBM binding z-score [2]: 4.38
PBM binding z-score [3]: 4.75
PBM binding z-score [4]: 1.45
PBM binding z-score [5]: 4.78
PBM binding z-score [6]: 5.09
PBM binding z-score [7]: 5.1
PBM binding z-score [8]: 3.61

ATATGTAGGTTACATCCGGGTCCTTCAGGCTATG
PBM binding z-score [1]: 0.958
PBM binding z-score [2]: 0.862
PBM binding z-score [3]: 0.764
PBM binding z-score [4]: 0.474
PBM binding z-score [5]: 1.07
PBM binding z-score [6]: 1.51
PBM binding z-score [7]: 0.753
PBM binding z-score [8]: 0.68

GTACCAAGGTGAATAGTTCGTTGATGAGTAGGCG
PBM binding z-score [1]: 1.71
PBM binding z-score [2]: 1.94
PBM binding z-score [3]: 1.34
PBM binding z-score [4]: -0.0101
PBM binding z-score [5]: 0.854
PBM binding z-score [6]: 1.39
PBM binding z-score [7]: 0.601
PBM binding z-score [8]: 0.698

CGTCAACGTTCAAGGTAACGTAACAGAAAGCAGC
PBM binding z-score [1]: 0.184
PBM binding z-score [2]: 0.115
PBM binding z-score [3]: 0.672
PBM binding z-score [4]: 0.181
PBM binding z-score [5]: 0.245
PBM binding z-score [6]: 1.48
PBM binding z-score [7]: 0.849
PBM binding z-score [8]: -0.423

CGTCCAAGGTCAGCAGGTCAGTGCAAGCGACGTG
PBM binding z-score [1]: 4.99
PBM binding z-score [2]: 6.35
PBM binding z-score [3]: 6.82
PBM binding z-score [4]: 2.29
PBM binding z-score [5]: 4.74
PBM binding z-score [6]: 3.77
PBM binding z-score [7]: 2.47
PBM binding z-score [8]: 2.18

AATACAGGGTCACTAGACCAGAGTAGGTACGAAT
PBM binding z-score [1]: 2.96
PBM binding z-score [2]: 4.98
PBM binding z-score [3]: 4.81
PBM binding z-score [4]: 2.68
PBM binding z-score [5]: 5.91
PBM binding z-score [6]: 3.24
PBM binding z-score [7]: 1.08
PBM binding z-score [8]: 2.54

From the supplement of paper PMC6555819
